Sampled rows, rich in hits. Any-hit rate of the full collection: about 10%.
FLuc inh = inhibitors of firefly (Photinus pyralis) luciferase. P08659. purified P. pyralis luciferase, luminescence, biochemical. Potency, µM (titrated, usually from 115 µM), hits mostly inhibitors. 2.5% of 76,000 active; note: nearly all actives have a fitted effect of over 65% in size
Target sequence (P08659 whole entry, looked up): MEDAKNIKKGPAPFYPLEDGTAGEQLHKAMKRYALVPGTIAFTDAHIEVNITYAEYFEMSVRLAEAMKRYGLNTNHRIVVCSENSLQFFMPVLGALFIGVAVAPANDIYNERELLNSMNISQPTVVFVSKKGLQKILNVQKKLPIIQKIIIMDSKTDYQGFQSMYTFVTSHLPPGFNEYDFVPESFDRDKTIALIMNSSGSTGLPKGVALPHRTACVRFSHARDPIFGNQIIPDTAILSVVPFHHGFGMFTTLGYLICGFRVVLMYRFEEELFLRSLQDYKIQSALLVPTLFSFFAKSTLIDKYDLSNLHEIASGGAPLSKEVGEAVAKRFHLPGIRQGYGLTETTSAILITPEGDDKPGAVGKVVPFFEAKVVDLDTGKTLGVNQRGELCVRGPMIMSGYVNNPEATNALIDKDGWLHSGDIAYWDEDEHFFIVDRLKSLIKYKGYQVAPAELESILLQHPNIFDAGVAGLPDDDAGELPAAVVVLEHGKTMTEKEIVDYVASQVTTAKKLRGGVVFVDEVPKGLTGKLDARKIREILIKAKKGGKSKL
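FLuc 10nM, D-luciferin 10uM, ATP 10uM, Mg acetate 10mM, Tris acetate pH 7.5, Tween/BSA; cpd qHTS; enzyme added last; CCD luminescence.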
GPT2 inh = inhibitors of human GPT2 alanine aminotransferase; 0.25% of 100,000 active; Q8TD30; Recombinant GPT2, coupled pyruvate oxidase/HRP Amplex Red fluorescence; Potency, µM (doses to about 57.7 µM), inactives show at the top dose activity change, negative = inhibition, hits mostly inhibitors; note: nearly all actives have a fitted effect of over 60% in size
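GPT2 10ng/uL, a-KG 250uM, L-Ala 2mM, HEPES pH7.5 + 0.0001% Tween; 30 min RT. Then Amplex mix (PO/HRP/ThPP), 30 min RT dark, fluorescence. AOA 50uM used as positive control.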
HEK cytotox = cytotoxic compounds in HEK 293 cells | 6.6% of 94,000 active | Potency, µM (titrated, usually from 115 µM), inactives show at the top dose activity change, negative = cytotoxicity, hits mostly inhibitors | HEK 293 viability, ATP luminescence (CellTiter-Glo), 48-72 h; note: nearly all actives have a fitted effect of over 60% in size
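250 HEK 293 cells/well; compound by pintool; incubated 48 or 72 hr at 37 degree Celsius; CellTiter-Glo added, 10 min RT, luminescence imaged.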
NPR1 antag = blocks ANP-stimulated signaling of human Npr1 receptor. Potency, µM (doses to about 46.3 µM), inactives show top-dose activity change, negative = inhibition, actives largely listed as inhibitors. P16066. 1.6% of 76,000 active. HEK293 hNpr1 GloSensor cGMP, ANP-stimulated luminescence; calls by dose curve; note: nearly all actives have a fitted effect of over 60% in size
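HEK293 cells stably expressing human Npr1 and cGMP GloSensor pGS-40F, loaded 2 h with 2% GloSensor reagent, given compound 30 min at room temperature. Luminescence read before and 20 min after 0.1 nM hNppA.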
3T3 cytotox = NIH 3T3 cell cytotoxicity | NIH 3T3 viability, CellTiter-Glo ATP luminescence, 48-72 h | Potency, µM (top dose mostly 96.7 µM), without a hit: top-dose activity change, negative = cytotoxicity, usual class: inhibitors | 4.3% of 94,000 active; note: nearly all actives have a fitted effect of over 55% in size
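First NIH 3T3 cells are plated at 400 cells/well; next compound is pinned in; then plates incubate 48 or 72 hr at 37 °C; finally CellTiter-Glo is added and luminescence read after 10 min.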
An asterisk follows results filed as active; i = inactive; ? = inconclusive; nt = no result shown; [ ] = dose if it differs, or a comment. Unless noted, calls come from the whole dose curve; as a rule, active = well fitted curve in the direction sought with a large enough effect; inconclusive = small, poorly fitted or top-dose-only effect, or another doubt; inactive = no such curve, though single readings can be large; an effect the other way counts as inactive or inconclusive. % is set by controls: 0 for no effect and ±100 for the full control effect; potency is the fitted concentration of half-maximal effect.

SMILES	FLuc inh	GPT2 inh	HEK cytotox	NPR1 antag	3T3 cytotox
O=C(Cc1ccc(O)cc1)N1CC(CNc2ccccc2)C2(C1)CN(c1ccccc1)C2 (stereo not given)	i	-12.7%[88.5 µM]	50.1µM*	-26.0%[70.6 µM]	31.6µM*
CN(C)c1ccc(CN2CCn3c(nnc3-c3ccccc3)C2)cc1	nt	i	-1.5%	nt	-6.4%
CCc1ccc(NC(=O)Cn2c(N3CCC(C)CC3)nc(C)cc2=O)cc1	i	4.1%	44.7µM*	?	?
COc1ccc(-c2cc(N3CCCC(NC(=O)c4cc(C)ccc4C)C3)n[nH]2)cc1 (stereo not given)	i	?	?	-19.0%	31.6µM*
Cc1cc(C)cc(-c2ccc(CN3CCCC(NC(=O)Nc4ccccc4)C3)cc2)c1 (stereo not given)	nt	i	?	nt	10µM*
Cc1noc(C)c1[S+](=O)([O-])N1CCCC(C(=O)N2CCC(N3CCOCC3=O)CC2)C1 (stereo not given)	nt	i	-3.3%	nt	-14.9%
COc1ccc(Cl)cc1NC(=O)c1cc(-c2ccc[nH]2)n[nH]1	?	i	?	-8.1%	?
COc1ccc(CNC(=O)c2nc(-c3ccccc3OC)cc3c2ccn3C)cc1OC	i	-50.0%[88.5 µM]	?	0.9%[70.6 µM]	-26.8%[138 µM]
Cc1cc(Br)ccc1NC(=O)C[C@H]1NC(=O)c2ccccc2NC1=O	i	-4.5%	?	-7.8%	20µM*
CN(C)c1ccc(C(=O)NC2CCN(c3cc(-c4ccc(Cl)cc4)[nH]n3)CC2)cc1	i	i	?	-2.9%	-18.6%
CC(C)c1nc2c(c(-c3ccc(Cl)cc3)n1)CCN(Cc1ccsc1)CC2	nt	i	44.7µM*	nt	?
CC1=C[C@@H](CN(C)C)[C@H](C(C)C)C[C@H]1Cc1nc2ncc(Cl)cc2[nH]1	i	i	79.4µM*	1.0%[70.6 µM]	70.8µM*
COc1ccccc1-c1cccc(CN2CCCC(C(=O)NC3CC3)C2)c1 (stereo not given)	nt	i	?	nt	?
COc1ccccc1-c1cccc(CN2CCC(N[S+](=O)([O-])c3ccc(C)cc3)CC2)c1	nt	-1.1%	35.5µM*	nt	?
O=C(NCCN1CCCC1)c1ccc(-c2ccc(N3CCSCC3)nc2)cc1	14.1µM*	1.0%	?	-16.7%	?
Fc1cccc(CN2CCNc3cc(Nc4ccccc4)ncc3C2)c1	31.6µM*	i	39.8µM*	-22.1%[70.6 µM]	44.7µM*
Cc1nccn1CCNC(=O)CCC[C@H]1NC[C@@H]2C[C@H]1CN(Cc1ccccc1)C2	i	i	-16.2%	-26.2%	-3.5%
Cc1cccc(CNC(=O)C2Cn3cccc3C(=O)N2Cc2cccnc2)c1 (stereo not given)	i	-7.4%	i	-2.8%	-5.4%
Cc1cc(C)cc(NC(=O)Cn2c(N3CCC(C)CC3)nc(C)cc2=O)c1	i	-2.1%	?	?	?
CN1CCC2(C1)CN(Cc1ccccc1)c1ccc(C(=O)NCC3CC3)cc12 (stereo not given)	i	2.1%[88.5 µM]	112µM*	-2.0%[70.6 µM]	?
COc1ccc(-c2cc(N3CCC(NC(=O)c4cccc(Cl)c4)C3)n[nH]2)cc1 (stereo not given)	i	-8.9%	?	-18.3%	?
Cc1cc(Cl)ccc1-c1ccccc1C=O	nt	-10.7%[88.5 µM]	?	nt	112µM*
CCOC(=O)C1CCCN(C(=O)c2cc3c(s2)CN(C2CCCC2)C3)C1 (stereo not given)	i	i	?	1.4%	?
Cc1ccc(NC(=O)C2CC(=O)N(c3n[nH]c4cccc(F)c34)C2)nc1 (stereo not given)	i	i	5.6%	5.1%	i
COC(=O)c1ccc2nc(C[C@@H]3C[C@@H](C(C)C)[C@H](CNC4CCN(C)CC4)C=C3C)[nH]c2c1	i	i	22.4µM*	-12.9%	25.1µM*
SMILES	FLuc inh	GPT2 inh	HEK cytotox	NPR1 antag	3T3 cytotox
COCCNC(=O)c1ccc(-c2ccc(N3CCCCC3)nc2)cc1	?	-3.1%	?	-1.4%	-12.0%
O=C(NCCN1CCOCC1)C1CCCCc2nnc(-c3ccccc3)n21 (stereo not given)	nt	?	-1.5%	nt	-14.7%
Cc1ccc(S(=O)(=O)N2CCC(OC3CCN(Cc4ccccc4)CC3)CC2)cc1C	i	i	?	-22.0%	35.5µM*
CC(C)C[C@@H]1N[C@H](C(=O)N2CCC(O)(c3ccccc3)CC2)Cc2cn(C)c3cccc1c23	i	i	?	-1.3%	31.6µM*
CCOc1ccccc1CN1C[C@@H](CO)[C@H](NC(=O)c2cccnc2)C1	i	i	?	-2.1%	-25.0%
Cn1c2c(c3cc(F)ccc31)CN(C(=O)Nc1cccc(F)c1)CC2	?	-0.4%	44.7µM*	-14.7%	22.4µM*
CN(c1cc(=O)c2ccnc(-c3ccc(F)c(Cl)c3)c2o1)C1CCOCC1	i	4.9%[88.5 µM]	-16.8%[172 µM]	-10.7%[70.6 µM]	?
COC1CCN(c2cc(-c3cccnc3)nc3c(C)noc23)CC1	i	-13.7%[88.5 µM]	-13.7%[172 µM]	1.7%[70.6 µM]	?
CNC(=O)c1cc(C)nc2onc(C3CCCN([S+](=O)([O-])c4ccccc4)C3)c12 (stereo not given)	nt	nt	2.7%	nt	-18.6%
Cc1cnc(-c2cccnc2)n1CC1CCCN(C(=O)NC2CCCCC2)C1 (stereo not given)	nt	i	-1.3%	nt	-8.3%
Cc1cc2cc(-c3c(C)noc3C)nc(N(C)CCN(C)C)c2o1	i	-4.2%[88.5 µM]	100µM*	3.9%[70.6 µM]	?
COc1cccc(-c2cccc(C(=O)N3CCN(C(=O)Nc4ccc(Cl)cc4)CC3)c2)c1	nt	-0.6%	89.1µM*	nt	?
O=C1COc2ccc(-c3ccccc3)nc2CN1Cc1ccccc1F	i	-9.0%[88.5 µM]	?	-11.2%[70.6 µM]	?
O=S(=O)(c1ccc2c(c1)OCCO2)N1CCC(Cc2nc(-c3cccnc3)n[nH]2)C1 (stereo not given)	i	-7.4%	-1.2%	-20.4%	-25.3%
CNC(=O)c1ccc2c(c1)C1(CCN(CC3CC3)C1)CN2Cc1ccccc1 (stereo not given)	i	1.5%[88.5 µM]	100µM*	3.4%[70.6 µM]	?
CN1CC(=O)N(C2CCCCC2)Cc2c1ncnc2N1CCN(c2ncccn2)CC1	nt	i	44.7µM*	nt	44.7µM*
COCCn1c2c([n+](Cc3cnccn3)c1C)C(=O)c1ccccc1C2=O	nt	0.153µM*	nt	nt	nt

Screens (PubChem BioAssay)
